Assay outcomes from PubChem BioAssay.
MITF inh – inhibitors of human MITF; AID 1259374; O75030; AlphaScreen MITF homodimerization, bead proximity signal; inhibition, % at 2.6 µM; 650,000 tested, 0.91% active; in the data active = inhibition above about 50%;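 note: 0% = vehicle wells with protein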
TEAD-YAP block – TEAD-YAP interaction inhibition. HEK-TIYL cells, TEAD-Gal4/YAP UAS-luciferase luminescence. inhibition, % at 9.12 µM. 640,000 tested, 1.4% active. AID 1259422; in the data active = inhibition above about 32%;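 note: 0% = median of test compound wells and 100% = reference inhibitor wells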
GPR151 activ – human GPR151 activation | Q8TDV0 | PathHunter beta-arrestin GPR151 cells, luminescence | activation, % at 11.2 µM | 650,000 tested, 1% active | AID 1508602; in the data active = activation above about 4.9%;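 note: 0% = median of compound wells and 100% = cells with positive control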
Target sequence (Q8TDV0 whole entry, looked up): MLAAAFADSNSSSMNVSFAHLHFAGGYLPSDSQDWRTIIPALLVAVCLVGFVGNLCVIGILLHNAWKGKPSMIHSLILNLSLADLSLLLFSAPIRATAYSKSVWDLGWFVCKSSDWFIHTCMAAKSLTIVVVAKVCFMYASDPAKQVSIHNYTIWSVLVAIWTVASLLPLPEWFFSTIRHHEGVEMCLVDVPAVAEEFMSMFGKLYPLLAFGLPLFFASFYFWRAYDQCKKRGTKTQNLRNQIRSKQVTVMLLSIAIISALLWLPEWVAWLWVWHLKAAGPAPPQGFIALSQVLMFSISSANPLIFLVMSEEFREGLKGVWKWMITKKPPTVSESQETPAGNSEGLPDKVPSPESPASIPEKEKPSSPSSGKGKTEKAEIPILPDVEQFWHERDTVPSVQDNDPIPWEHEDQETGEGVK
FBW7 act – human FBW7 E3 ligase activation, primary screen. AID 1259310. Q969H0. normalized activity (activation), % at 26.1 µM. 650,000 tested, 0.13% active. AlphaScreen FBW7–phospho-cyclin E peptide binding, activator screen; in the data active = normalized activity above about 1.9%;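 note: purified mutant Fbw7 with reduced substrate affinity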
GPR151 confirm – human GPR151 activation, confirmation screen; shares compounds with GPR151 activ; GPR151 PathHunter beta-arrestin cells, luminescence, 90 min; % of EA-reagent control over plate median; activation, % at 11.2 µM; 6,700 tested, under 10 active;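 active = mean percent activation across replicates above the confirmation screen cutoff of 4.91%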
GPR119 counter – activates human GPR119 in a GPR151 counter-screen | AID 1508611 | shares compounds with GPR151 activ | 6,700 tested, 0.3% active | GPR119 PathHunter beta-arrestin cells, luminescence, 90 min; 0 = compound-well median, 100 = enzyme-acceptor control | activation, % at 11.2 µM;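 active = mean percent activation in the counterscreen above 29.09%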;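 note: counterscreen on off-target GPR119 to flag nonselective hits from the GPR151 activator screen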
* marks the source's active call; other numbers are inactive results; / = not tested or not shown. Compounds with a hit are over-represented: about 3.5% of the library has one in this group of screens.

SMILES	MITF inh	TEAD-YAP block	GPR151 activ	FBW7 act	GPR151 confirm	GPR119 counter
COc1ccc(C2(NC(=O)c3snnc3C)CCCCC2)cc1	1.2	0.2	20.4*	-0.1	0.0	-1.1
CS(=O)(=O)Nc1ccc(-c2nnc(SCC(=O)Nc3ccccc3)o2)cc1	16.6	-47.2	-0.9	0.3	/	/
Cc1ncn(-c2ccc(Nc3nccc(-c4ccc(S(C)(=O)=O)c(N5CCCC(O)C5)c4)n3)cc2)n1 (stereo not given)	5.9	2.2	0.4	0.0	/	/
COc1cccc(C(=O)Nc2nc3ccc(SC)cc3s2)c1OC	-15.4	-14.4	5.0*	-0.1	0.5	7.6
N#C/C(=C\Nc1ccc(F)c([N+](=O)[O-])c1)c1nc(-c2cccc([N+](=O)[O-])c2)cs1	-7.8	-3.4	8.8*	0.0	-0.6	4.1
CC12CN3CC(C)(CN(C1)C3c1ccccc1Cl)C2 (stereo not given)	9.2	5.0	5.5*	-0.1	-0.7	-5.2
CCc1ccc(C(=O)COC(=O)CCC(=O)Nc2ccc(OC)cc2)cc1	17.5	6.2	6.5*	0.3	-0.8	-6.2
N#C/C(=C\c1c[nH]c2ccccc12)c1nn(CCO)c(N)c1C#N	-4.0	-19.9	-1.3	-0.1	/	/
COC(=O)c1ccc(/C=C2\SC(=S)N(C(CCC(=O)O)C(=O)O)C2=O)cc1 (stereo not given)	-6.6	-3.0	-0.7	-0.6	/	/
OCCN1CCN(C2CCN(Cc3cccc4ccccc34)CC2)CC1	9.3	3.6	7.6*	-0.2	0.7	9.8
COc1cc(NC(=O)c2cc([N+](=O)[O-])ccc2N2CCN(C)CC2)c2ncccc2c1	3.4	-9.0	0.6	0.0	/	/
C=CCOc1ccc(C(=O)N2CCN(c3ccc(OC)cc3)CC2)cc1	7.5	-7.7	6.1*	0.8	0.2	5.0
Cc1cccc(NC(=O)CCC2CCN(C(=O)Cc3ccsc3)CC2)c1	15.7	-6.7	5.2*	0.0	-0.1	0.8
CC(C)(C)c1csc(NC(=O)c2cc([N+](=O)[O-])ccc2Cl)n1	14.9	5.9	7.1*	1.3	-0.8	-0.3
c1cncc(-c2cc(NCc3ccco3)nc(-c3ccncc3)n2)c1	17.8	3.1	5.1*	0.1	-1.2	-16.0
CCCCN=C1NC(=O)NC(=O)C1(CC)CC	-11.0	1.4	0.7	0.1	/	/
COc1ccc2c(c1)C1(SC(NC(C)=O)=NN1C(C)=O)C(=O)N2CCc1ccccc1 (stereo not given)	14.3	3.9	0.8	0.1	/	/
COCc1nnn(-c2nonc2N)c1C(=O)NNC(=O)c1ccccc1Br	6.1	9.4	10.0*	0.2	1.0	8.4
Cc1ccc(NC(=O)N2CCN(C(=O)C3CCCO3)CC2)cc1Cl (stereo not given)	-2.1	3.2	-0.8	0.4	/	/
CCOC(=O)c1ccc(N2C(=O)c3n[nH]c(C)c3C2c2ccc([N+](=O)[O-])cc2)cc1 (stereo not given)	-4.5	2.8	-1.4	0.1	/	/
COc1ccc(CC(=O)NNC(=O)CSc2nc(C)c(C)c(=O)[nH]2)cc1	8.4	4.9	6.3*	0.0	-0.3	-6.3
CC1(C)OC(=O)C(=CNC(CCC(N)=O)C(=O)O)C(=O)O1 (stereo not given)	11.7	-9.8	6.4*	-0.4	0.5	-3.1
CCCCN1CCN(c2ccc(C(F)(F)F)cn2)C1=O	4.8	-27.5	4.8	0.2	/	/
N#Cc1ccc(NC(=O)CSc2ccc(Br)cc2)cc1	-14.7	-8.4	0.6	0.0	/	/
OC(CNC1CCCC1)COc1ccc(OCC(O)CNC2CCCC2)cc1 (stereo not given)	5.1	8.5	3.0	-0.1	/	/
SMILES	MITF inh	TEAD-YAP block	GPR151 activ	FBW7 act	GPR151 confirm	GPR119 counter
CCC(=O)Nc1ccc(S(=O)(=O)Nc2nnc(CC)s2)cc1	8.3	7.8	0.3	0.2	/	/
O=C(Nc1cc(C(=O)N2CCCC2)ccc1N1CC2CC(C1)c1cccc(=O)n1C2)c1ccc(F)cc1 (stereo not given)	3.9	12.5	1.1	0.4	/	/
Cc1ccc(N2C(=O)CSC23C(=O)Nc2ccccc23)cc1Br (stereo not given)	-2.8	5.3	5.0*	-0.8	0.3	1.9
CN1CCOc2cc(S(=O)(=O)NCCc3ccc(Cl)cc3)ccc21	-9.3	-8.0	1.4	0.0	/	/
Cn1c(N)c(S(=O)(=O)Nc2cccc(Cl)c2)c(=O)n(C)c1=O	2.8	-2.2	7.7*	-0.2	-0.5	0.2
O=C(Nc1c2c(nn1-c1ccc(Cl)cc1)CSC2)c1ccc(Cl)cc1	8.4	-15.0	7.7*	0.1	-1.2	-12.8
O=Cc1ccc(-c2nccnc2NS(=O)(=O)c2cccc3cccnc23)cc1	-16.6	5.1	0.3	-0.2	/	/
CCc1c(C)nc2cc(-c3cccs3)nn2c1N1CCC(O)CC1	17.4	1.4	6.2*	0.4	1.6	9.1
CCN(CC)C(=O)c1sc(NC(=S)NCc2ccco2)c(C(=O)OC)c1C	4.0	10.0	11.3*	-0.2	-0.1	2.7
COc1cc(CN2CCN(S(=O)(=O)c3ccccc3)CC2)cc(OC)c1OC	41.8	-5.2	-0.2	-0.1	/	/
COc1ccc(S(=O)(=O)NC2CCCCC2)cc1	22.2	-8.3	-2.4	0.2	/	/
COc1ccc(CN2CCN(C)CC2)cc1OCc1ccccc1	7.7	-14.3	0.5	-0.1	/	/
CC(C)CCn1c(=O)c2cccnc2n(Cc2cccc(F)c2)c1=O	-7.8	-8.5	11.6*	0.0	-0.7	-3.8
O=C(NC1CC1)c1ccc(-c2nc(NCCOc3ccccc3)c3ncn(-c4ccccc4)c3n2)cc1	4.0	-1.7	1.6	0.0	/	/
CCOc1cccc(N2C(=O)CC(N3CCN(c4ccccn4)CC3)C2=O)c1 (stereo not given)	-10.6	5.2	0.1	-0.2	/	/
CC1CC(OC(=O)C(O)c2ccccc2)CC(C)(C)C1 (stereo not given)	-9.0	1.3	6.6*	0.1	1.5	-2.2
Cc1cc(NCCOc2ccccc2)nc(N2CCN(Cc3ccc4c(c3)OCO4)CC2)n1	6.2	8.1	6.0*	-0.4	1.5	3.1
COc1ccc(-c2noc(CN(C(C)C)S(=O)(=O)c3ccc(F)cc3)n2)cc1	-4.8	-5.1	10.6*	-0.1	0.1	-6.8
COc1cccc(S(=O)(=O)N2CCC(c3nc(-c4cccnc4)no3)CC2)c1	29.2	1.8	7.4*	0.5	-1.0	-11.2
CC(=O)c1nn(-c2cccc(Cl)c2)cc1C(=O)c1cccs1	9.3	-2.2	6.4*	-0.1	0.2	-8.4
CC(C)N1CCC(=NNc2ccc(S(=O)(=O)N3CCOCC3)cc2[N+](=O)[O-])CC1	10.1	8.8	2.9	-0.2	/	/
